Our source for the outcome and AC50 values is PubChem BioAssay (EPA / NIEHS).

“And” between values parts separate entries of the source, which are not always exact repeats. Identical values can stand only once. Inconclusive results are not listed. The source made the active and inactive calls. Rule for the calls, unless noted: active = hit-call score of the fitted dose curve at least 0.9, where 1 is the maximum; inactive = score below 0.9.

Test [1] is described as follows: BSK_3C_Vis: BioMAP Diversity Plus: 3C Assay for Morphology Visualization (AID 2283025).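 For AC50: light microscopy image of cell morphology used as background control.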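 Note: fitted both ways so gain or loss versus DMSO counts.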 The settings on record: primary human endothelial cells (HUVEC). An outline of the steps:
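Human umbilical vein endothelial cell morphology was inspected by light microscopy 24 h after chemical dosing; scored bidirectionally relative to DMSO.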

Read-out in test [2]: Transforming growth factor beta 1 (TGFb1), TGFB1 (gene 7040)
Briefly: BSK_BE3C_TGFb1: BioMAP Diversity Plus: BE3C Assay for Transforming growth factor beta 1 (TGFb1) Biomarker Activity (AID 2283036). To be noted: primary human bronchial epithelial cells; actives raise or lower the signal. The method in brief:
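Primary human bronchial epithelial cells dosed with chemical; TGF-b1 measured by ELISA 24 h after dosing. Bidirectional curve fitting against DMSO negative control; SRB total-protein staining in parallel cultures gauged cytotoxicity.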

A short description of test [3]: BSK_CASM3C_SRB: Viability Assessment in the BioMAP Diversity Plus: CASM3C Assay (AID 2283050). To be noted: primary human coronary artery smooth muscle cells.
Read-out in test [4]: Transforming growth factor beta 1 (TGFb1), TGFB1 (gene 7040)
Briefly: BSK_KF3CT_TGFb1: BioMAP Diversity Plus: KF3CT Assay for Transforming growth factor beta 1 (TGFb1) Biomarker Activity (AID 2283072). The settings on record: primary human keratinocytes with fibroblasts; actives raise or lower the signal. An outline of the steps: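 Human keratinocyte/foreskin fibroblast co-culture; TGF-b1 measured by ELISA 24 h after dosing, fitted bidirectionally versus DMSO. Cytotoxicity checked in parallel cultures by total protein (SRB staining, 560 nm).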

Read-out in test [5]: CD40, CD40 (gene 958)
Briefly: BSK_LPS_CD40: BioMAP Diversity Plus: LPS Assay for CD40 Biomarker Activity (AID 2283076). The settings on record: primary human HUVEC with PBMC; actives raise or lower the signal. The method in brief: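 In the LPS system of human endothelial cells with peripheral blood mononuclear cells, CD40 levels were read by ELISA 24 h post-treatment. Signal changes in either direction were fitted against the DMSO baseline, with parallel SRB protein staining.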

Read-out in test [6]: Interleukin-1 alpha (IL1a), IL1A (gene 3552)
The test is described as follows: BSK_LPS_IL1a: BioMAP Diversity Plus: LPS Assay for Interleukin-1 alpha (IL1a) Biomarker Activity (AID 2283080). To be noted: primary human HUVEC with PBMC; actives raise or lower the signal. The method in brief:
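Readout is IL-1a level by ELISA, 24 h post-dose, fitted as gain or loss relative to DMSO. System: LPS-activated human primary co-culture of vascular endothelium and peripheral blood mononuclear cells, with parallel SRB total-protein cytotoxicity.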

Read-out in test [7]: Monocyte Chemoattractant Protein-1 (MCP1), CCL2 (gene 6347)
The test is described as follows: BSK_LPS_MCP1: BioMAP Diversity Plus: LPS Assay for Monocyte Chemoattractant Protein-1 (MCP1) Biomarker Activity (AID 2283081).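 For AC50: secreted MCP-1 protein quantified by ELISA in culture supernatant.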 The settings on record: primary human HUVEC with PBMC; actives raise or lower the signal. An outline of the steps:
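Secreted MCP-1 read by ELISA at 24 h post-dosing in an LPS-activated co-culture of endothelial cells with peripheral blood mononuclear cells. Fits run in both directions, DMSO as baseline; parallel SRB staining tracks overt cytotoxicity.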

Test [8] can be described thus: BSK_LPS_PGE2: BioMAP Diversity Plus: LPS Assay for Prostaglandin E2 (PGE2) Biomarker Activity (AID 2283082). To be noted: primary human HUVEC with PBMC; actives raise or lower the signal. The method in brief:
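HUVEC plus human PBMC co-culture stimulated with LPS; secreted PGE2 quantified by ELISA 24 h after chemical dosing. Activity fitted bidirectionally against DMSO baseline; parallel SRB staining (0.1% SRB after 10% TCA fixation, 560 nm) flags overt cytotoxicity.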

Read-out in test [9]: Macrophage colony-stimulating factor (MCSF), CSF1 (gene 1435)
Briefly: BSK_LPS_MCSF: BioMAP Diversity Plus: LPS Assay for Macrophage colony-stimulating factor (MCSF) Biomarker Activity (AID 2283083). To be noted: primary human HUVEC with PBMC; actives raise or lower the signal. The method in brief: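 Bidirectional fitting against DMSO was applied to M-CSF levels read by ELISA at 24 h post-dose. The system pairs human umbilical vein endothelium with peripheral blood mononuclear cells; parallel SRB staining tracked cytotoxicity.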

Read-out in test [10]: Tissue Factor, F3 (gene 2152)
Briefly: BSK_LPS_TissueFactor: BioMAP Diversity Plus: LPS Assay for Tissue Factor Biomarker Activity (AID 2283084). The settings on record: primary human HUVEC with PBMC; actives raise or lower the signal. An outline of the steps: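 Compound was added to an endothelial cell/PBMC co-culture, and after 24 h tissue factor (CD142) was read by ELISA. Gain or loss of signal was fitted against a DMSO baseline, and parallel SRB staining (560 nm) tracked overt cytotoxicity.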

Read-out in test [11]: Vascular cell adhesion molecule 1 (VCAM1), VCAM1 (gene 7412)
The test is described as follows: BSK_LPS_VCAM1: BioMAP Diversity Plus: LPS Assay for Vascular cell adhesion molecule 1 (VCAM1) Biomarker Activity (AID 2283086). The settings on record: primary human HUVEC with PBMC; actives raise or lower the signal. The method in brief:
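Human umbilical vein endothelial cells co-cultured with PBMC and stimulated with LPS; VCAM-1 measured by ELISA 24 h after dosing. Bidirectional curve fitting against DMSO baseline; cytotoxicity tracked in parallel by SRB total-protein staining.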

Read-out in test [12]: CD38, CD38 (gene 952)
Briefly: BSK_SAg_CD38: BioMAP Diversity Plus: SAg Assay for CD38 Biomarker Activity (AID 2283087). To be noted: primary human HUVEC with PBMC; actives raise or lower the signal. An outline of the steps:
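Human HUVEC plus PBMC co-culture stimulated with superantigen; CD38 measured by ELISA 24 h after chemical dosing. Fluorescence read-out, bidirectional fit against DMSO; cytotoxicity tracked in parallel by SRB and Alamar Blue.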

Read-out in test [13]: CD40, CD40 (gene 958)
The test is described as follows: BSK_SAg_CD40: BioMAP Diversity Plus: SAg Assay for CD40 Biomarker Activity (AID 2283088). To be noted: primary human HUVEC with PBMC; actives raise or lower the signal. The method in brief: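 CD40 is measured by fluorescence ELISA in an endothelial/PBMC primary human co-culture at 24 h post-dose. Fitting is bidirectional, DMSO baseline. Parallel SRB staining (560 nm) flags cytotoxicity.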

Read-out in test [14]: CD69, CD69 (gene 969)
The test is described as follows: BSK_SAg_CD69: BioMAP Diversity Plus: SAg Assay for CD69 Biomarker Activity (AID 2283089).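 For AC50: cell surface CD69 protein quantified by ELISA with fluorescence detection.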 To be noted: primary human HUVEC with PBMC; actives raise or lower the signal. An outline of the steps:
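HUVEC co-cultured with PBMC were dosed with chemical, and CD69 was measured by ELISA with fluorescence read-out 24 h later. Bidirectional curve fitting used DMSO as negative control and activity baseline.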

Read-out in test [15]: Monocyte Chemoattractant Protein-1 (MCP1), CCL2 (gene 6347)
Briefly: BSK_SAg_MCP1: BioMAP Diversity Plus: SAg Assay for Monocyte Chemoattractant Protein-1 (MCP1) Biomarker Activity (AID 2283090). To be noted: primary human HUVEC with PBMC; actives raise or lower the signal. The method in brief:
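MCP-1 levels in the endothelial–PBMC SAg co-culture were quantified by ELISA at 24 h post-dosing; both increases and decreases versus DMSO scored. Cytotoxicity monitored by SRB total protein in parallel cultures.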

Read-out in test [16]: Monokine induced gamma interferon (MIG), CXCL9 (gene 4283)
The test is described as follows: BSK_SAg_MIG: BioMAP Diversity Plus: SAg Assay for Monokine induced gamma interferon (MIG) Biomarker Activity (AID 2283092). To be noted: primary human HUVEC with PBMC; actives raise or lower the signal. The method in brief: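 HUVEC plus human PBMC co-culture, chemicals dosed and MIG (CXCL9) quantified by ELISA at 24 h. Bidirectional curve fitting against DMSO as negative control and baseline, so both gain and loss of signal count as activity.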

Test [17] is described as follows: BSK_SAg_SRB: Viability Assessment in the BioMAP Diversity Plus: SAg Assay (AID 2283096).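 Note: cells read one day after compound addition; hits may be either gain or loss of signal compared with DMSO.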 To be noted: primary human HUVEC with PBMC. An outline of the steps:
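Human umbilical vein endothelial cells co-cultured with PBMC, read 24 h after compound dosing. Total protein measured by sulforhodamine B staining (0.1% SRB after 10% TCA fixation, absorbance 560 nm); bidirectional fit versus DMSO baseline.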

Test [18] is described as follows: BSK_BT_PBMCCytotoxicity: PBMC Cytotoxicity Assessment in the BioMAP Diversity Plus: BT Assay (AID 2284225).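 Note: PBMC viability measured by Alamar Blue dye reduction fluorescence.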 To be noted: primary human B cells with PBMC. The method in brief: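 PBMC (75,000/well) pretreated with compound 1 h, then activated with SEB and TSST-1 (20 ng/mL each final), incubated 90 h; Alamar Blue added 6 h, fluorescence read at 546/580 nm. Fitted relative to DMSO.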

Read-out in test [19]: Secreted IgG (sIgG), gene 3500
Briefly: BSK_BT_sIgG: BioMAP Diversity Plus: BT Assay for Secreted IgG (sIgG) Biomarker Activity (AID 2284226). To be noted: primary human B cells with PBMC. An outline of the steps: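 Human B cell plus PBMC co-culture; secreted IgG measured by ELISA 24 h after chemical dosing. Response fitted in positive direction relative to DMSO baseline.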

Test [20] deals with Estrogen receptor (Homo sapiens) (UniProt P03372). Briefly: ATG_ERa_TRANS: Attagene TRANS-FACTORIAL HepG2 Assay for human Estrogen Receptor alpha (ERa) (AID 2282970; active = hit-call score of the fitted dose curve at least 0.9, where 1 is the maximum). To be noted: HepG2 Attagene TRANS ERa GAL4 reporter, mRNA. The method in brief: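 Cells: HepG2, transiently transfected. Construct: GAL4-UAS reporter units regulated by exogenous NR-Gal4 chimeras. Time: 24 h. Detection: reporter mRNA by RT-PCR, capillary electrophoresis, fluorescence. Baseline: DMSO, upward fitting.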
Chain of Estrogen receptor (Homo sapiens) (P03372 whole entry, looked up, the tested form may be a part): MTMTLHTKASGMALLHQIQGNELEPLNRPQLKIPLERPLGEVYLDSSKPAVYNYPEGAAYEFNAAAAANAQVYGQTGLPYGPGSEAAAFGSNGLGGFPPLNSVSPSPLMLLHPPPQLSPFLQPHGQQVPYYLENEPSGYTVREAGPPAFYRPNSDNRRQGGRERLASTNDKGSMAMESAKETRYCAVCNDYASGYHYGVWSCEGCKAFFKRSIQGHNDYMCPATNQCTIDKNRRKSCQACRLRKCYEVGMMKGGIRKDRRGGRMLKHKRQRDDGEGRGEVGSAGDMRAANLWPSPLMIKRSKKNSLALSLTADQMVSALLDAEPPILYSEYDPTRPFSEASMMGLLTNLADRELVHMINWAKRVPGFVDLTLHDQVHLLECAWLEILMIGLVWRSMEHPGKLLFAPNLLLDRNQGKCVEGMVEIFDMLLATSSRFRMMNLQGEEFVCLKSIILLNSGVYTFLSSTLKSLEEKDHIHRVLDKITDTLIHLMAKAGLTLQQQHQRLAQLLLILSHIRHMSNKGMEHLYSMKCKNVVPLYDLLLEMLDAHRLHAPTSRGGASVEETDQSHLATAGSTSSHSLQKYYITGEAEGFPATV

Turning to `CCCCCCCCCC/C=C/C1CC(=O)OC1=O` (stereo not given), the result in test [1], in test [2], in test [3], in [4], in test [5] and in test [6] was inactive. Also, the outcome in test [7], in test [8], in test [9], in test [10], in test [11] and in test [12] was inactive. For the same compound, the result in test [13], in [14], in test [15], in [16], in test [17] and in test [18] was inactive. For the same compound, the outcome in test [19] was inactive.
As usually defined, the AC50 is the midpoint of the concentration-response curve, whichever way the signal moves. On to `CN(C)Cc1cc(C(C)(C)C)c(O)c(C(C)(C)C)c1`, for which the result in test [3], in test [5], in test [6], in [7], in test [8] and in test [9] was inactive. Moreover, the result in [10], in [11], in test [12], in [13], in [15] and in [16] was inactive. Also, the outcome in test [17] was inactive. Also, in test [14], the AC50 is 20 µM (active) and 15.4 µM (active).
As to `CC(=O)c1nccs1`, the AC50 in test [20] was 39.3 µM (active).
For `CCCCCCCCCCCCCCCCCC[N+](C)(C)C`, the compound was called inactive in [20], in [2] and in [8]. Also, the AC50 was 1.34 µM (active) in test [1]; 5.94 µM (active) in test [3]; 2.15 µM (active) in test [4]; 6.84 µM (active) in test [5]; 1.22 µM (active) in test [6]; 3.66 µM (active) in [7]. Further, the half-maximal activity concentration (AC50) was 5 µM (active) in test [9]; 8.03 µM (active) in test [10]; 7.96 µM (active) in test [11]; 5 µM (active) in [12]; 5 µM (active) in test [13]; 7.15 µM (active) in test [14]. For the same compound, the AC50 in [15] was 6.02 µM (active); in [16], 8.07 µM (active); in test [17] it was 3.82 µM (active); in test [18] it was 4.37 µM (active); in [19] it was 0.706 µM (active).
Turning to `Oc1ccc(Oc2ccccc2)cc1`, the AC50 in test [20] is 1.44 µM (active).
For the compound `O=C(C(=O)c1ccccc1)c1ccccc1`, the result in [1], in test [2], in [3], in [4], in test [5] and in [6] was inactive. In addition, the result in [7], in test [8], in test [9], in [10], in [11] and in [12] was inactive. In addition, the outcome in [13], in [14], in test [15], in test [16], in test [17] and in test [18] was inactive. The result in test [19] was inactive.
Consider `NC(N)=Nc1nc(CSCCC(N)=NS(N)(=O)=O)cs1`, for which the outcome in [20] was inactive.
